# This is a sample that favours compounds with a hit; in the whole collection about 5.7% have one here.
# hgDAF12 agonist = agonists of H. glycines DAF-12 nuclear receptor | activation, % at 6.8 µM | AID 687014 | actives 1.8% (n = 370,000) | HEK293 GAL4-hgDAF12 UAS-luciferase reporter, agonist luminescence; normalized to butyrate control;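 active = activation above a cutoff set at the mean of all screened compounds plus 3 SD, cut at about 10% in these data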;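 note: 0% = DMSO wells and 100% = sodium butyrate wells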
# DAX1 inh-1 = DAX1 (NR0B1) inhibition, primary screen; inhibition, % at 6.8 µM; HEK293T StAR-luciferase reporter, SF-1/DAX-1 repression relief; AID 652010; actives 1.1% (n = 370,000);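 active = inhibition above the mean over all tested compounds plus 3 SD, cut at about 3.6% in these data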;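 note: 0% = DAX-1 cells with DMSO and 100% = cells lacking DAX-1 with DMSO; higher inhibition means more luminescence from relief of DAX-1 repression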
# DAX1 inh-2 = NR0B1 (DAX1) inhibition; actives 0.99% (n = 340,000); HEK293 Gal4-DAX1 luciferase reporter, luminescence; inhibition, % at 6.75 µM;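 active = inhibition above the mean over all tested compounds plus 3 SD, cut at about 4.2% in these data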;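 note: 0% = DAX1-transfected cells with DMSO and 100% = empty-vector control cells with DMSO; inhibition shows as a rise in luminescence from relieved DAX1 repression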
# Target sequence (P51843 207-470 limits assumed): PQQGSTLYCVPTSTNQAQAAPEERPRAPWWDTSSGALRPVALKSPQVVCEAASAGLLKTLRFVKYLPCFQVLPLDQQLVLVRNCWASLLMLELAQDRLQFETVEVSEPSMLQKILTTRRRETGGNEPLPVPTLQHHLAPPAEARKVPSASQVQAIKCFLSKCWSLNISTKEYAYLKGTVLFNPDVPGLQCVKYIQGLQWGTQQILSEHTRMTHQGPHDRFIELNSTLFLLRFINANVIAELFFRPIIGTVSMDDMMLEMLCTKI
# ssDAF12 agonist = activates DAF-12 receptor from parasite S. stercoralis. activation, % at 6.8 µM. AID 652126. HEK293 ssDAF-12/GRIP1 lit1-tk-luc reporter, luminescence; % of 3 µM dafachronic acid response. actives 1% (n = 370,000);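 active = activation above the mean over all tested compounds plus 3 SD, cut at about 0.9% in these data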;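 note: 0% = DMSO-only wells and 100% = 3 µM delta7-dafachronic acid wells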
# hcDAF12 agonist = activates DAF-12 receptor from parasite H. contortus; activation, % at 6.8 µM; HEK293 hcDAF-12 lit1-tk-luc reporter, luminescence; 0% DMSO, 100% Δ7-dafachronic acid; actives 1.4% (n = 370,000);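 active = activation above the mean of all tested compounds plus 3 SD, cut at about 5.5% in these data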;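 note: 100% = response to 3 µM Δ7-dafachronic acid high control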
# AHR act = activates the human aryl hydrocarbon receptor. P35869. AHR-responsive luciferase reporter cells, luminescence. activation, % at 5 µM. actives 2.5% (n = 320,000); in the data active = activation above about 47%;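 note: 0% = vehicle wells and 100% = reference agonist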
# Numbers without * were called inactive; · = no result shown.
SMILES,hgDAF12 agonist,DAX1 inh-1,DAX1 inh-2,ssDAF12 agonist,hcDAF12 agonist,AHR act
CS(=O)(=O)c1ccc(-c2sc3ccccc3c2C#CCCO)cc1,-2,-1,-1,-1,-2,6
C=CCc1c(C)nc(SC)nc1Nc1ccc(C(=O)O)cc1,-1,1,2,-2,0,-2
CCOC(=O)N1CCN(C(=O)c2cc(COc3ccc(OC)cc3Cl)on2)CC1,2,-1,2,-1,0,15
CC1=NN(c2ccccc2C)C(=O)C1,0,0,1,1.9*,0,·
O=C(O)c1ccc2c(c1)C(=O)N(CCC1=CCCCC1)C2=O,-1,0,0,-1,0,2
CCOC(=O)C(c1nc2ccccc2[nH]1)n1c(-c2ccccn2)nc2ccccc21 (configuration not stated),8,2,·,0,6.5*,·
Cc1nc2c(OCc3ccc(Cl)cc3)cccn2c1N(C)C(=O)CCC1CCCC1,10*,-1,·,-1,-1,·
O=C1c2ccccc2C(=O)N1CC(O)COc1ccccc1Cl (configuration not stated),6,0,2,-1,-1,-3
CSCc1ccc(C(=O)OCc2nc3ccccc3s2)o1,12*,1,1,0,6.2*,21
CN(C)/C=C/C(=O)c1cnc(-c2cccc(Cl)c2)s1,-2,1,3,-1,1,4
COc1ccc(NC(=O)CSc2nnc(-c3ccccc3)n2N)cc1,2,0,0,-1,-2,0
CCN(CC)c1ccc(NC(=O)C2CCCC2)cc1,2,0,4.6*,-1,0,1
O=C(CSc1ccc(Cl)cc1)Nc1cc(-c2nc3ncccc3o2)ccc1Cl,0,0,·,-1,-1,37
CCCN(CC(=O)Nc1ccccc1C)C(=O)c1ccc(Cl)c(S(=O)(=O)N2CCCC2)c1,-2,2,5.3*,-1,0,1
Cc1cc(C)c2c(N)c(C(=O)Nc3cccc(C)c3C)sc2n1,5,0,-1,-1,-1,68*
Nc1ccc2nc(-c3cccnc3)[nH]c2c1,-1,0,0,0,-1,13
O=C(NCc1ccc(F)cc1)c1c2c(nc3ccccc13)CCC2,4,4.5*,0,0,3,8
O=C(C(=O)N1CCc2ccccc2C1)c1cn(CC(=O)N2CCOCC2)c2ccccc12,0,0,0,1.8*,0,6
Clc1ccc(Nc2ccccc2)nn1,3,0,1,0,0,-1
CC(/C=N/NC(=O)c1cccc(F)c1)=C\c1ccccc1,12*,3,1,0,4,8
Cc1cc([N+](=O)[O-])nn1Cc1noc(C(=O)NCCc2ccccn2)n1,1,0,0,0,1,3
COC(=O)C1=C(C)N(C)C(=NCC2CC2)NC1c1ccccc1C(F)(F)F (configuration not stated),-2,-1,·,-1,0,·
CCCCn1c(N)c(N(CC(C)C)C(=O)c2ccc3c(c2)NC(=O)C(C)S3)c(=O)[nH]c1=O (configuration not stated),-1,1,2,-1,-1,12
CCOc1ccc(/C=N/OCC(=O)Nc2cc(C)on2)cc1,-4,0,0,1.6*,-2,-1
COc1ccc(-n2ncc3c(NCc4cccnc4)ncnc32)cc1,11*,2,2,0,3,3
SMILES,hgDAF12 agonist,DAX1 inh-1,DAX1 inh-2,ssDAF12 agonist,hcDAF12 agonist,AHR act
CCCCC[C@@H](C)N1C[C@@H](COCc2ccccc2)Oc2cc(N3CCC[C@H]3CO)ccc2S1(=O)=O,1,-1,·,0.9*,1,·
COc1cc2c(cc1OC)CN(CC(=O)Nc1ccccc1C#N)CC2,-3,0,-1,-1,1,50*
Cc1cc(Cl)ccc1NC(=S)N1CCN(Cc2ccccc2)CC1,-3,-1,0,-2,-3,5
COC(=O)c1sccc1NC(=O)c1ccc(C)s1,1,0,0,0,4,50*
Cn1ccsc1=NC(=O)c1ccccc1OC(F)F,-3,0,1,-1,-1,71*
O=C(Nc1ccccc1C(=O)N/N=C/c1ccccc1)c1ccco1,4,0,-1,1,3,48*
CSc1ccc(-c2sc(Nc3ccccc3)n[n+]2-c2ccccc2)cc1,·,·,2,·,·,65*
COc1cccc(C(=O)n2ccc3ccc(-c4ccc5ccn(C(=O)c6cccc(OC)c6)c5c4)cc32)c1,0,-1,·,0,0,·
COC(=O)c1ccc2nc(C3CCCCC3)c(Cc3ccc(C)cc3)n2c1,5,1,·,1.0*,3,·
COc1ccc(C2NCCc3c2[nH]c2ccccc32)cc1CSc1nc2ccccc2s1 (configuration not stated),2,1,0,1,5.7*,17
C=CCc1cc(C)ccc1OCCn1ccnc1,2,0,0,-1,0,23
O=C(Nc1ccc(-c2nc3ccccc3o2)cc1)c1ccc(N2CCOCC2)c([N+](=O)[O-])c1,3,1,1,-1,-1,54*
FC(F)Oc1ccc(-c2csc(=Nc3cccnc3)n2CC2CCCO2)cc1 (configuration not stated),-5,-2,-3,-2,-6,48*
NC(=O)NC(=O)COC(=O)CCCSc1nc2ccccc2s1,-9,0,4,-1,-1,-4
O=C(CSc1ncccn1)NCc1cccc(Cl)c1,12*,0,1,-1,4,2
CCCCCCSc1ccc([C@H]2N[C@@](Cc3ccccc3)(C(=O)OC)[C@H]3C(=O)N(C)C(=O)[C@@H]23)cc1OC,1,0,0,-2,0,0
COC(=O)c1ccc(NC(=O)Nc2ccccc2C)cc1,12*,0,-1,-2,-2,-2
O=C/C(=C\Nc1ccc(Cl)cn1)c1nc2cc(Cl)ccc2o1,2,0,-1,-1,2,51*
CC1CCN(S(=O)(=O)c2ccc3c(c2)N(CC(=O)N(C)Cc2ccco2)C(=O)CO3)CC1,0,1,0,0,0,1
c1cncc(-c2csc(NCc3ccco3)n2)c1,8,0,-1,0,-1,37
CC(=O)O[C@H]1CC[C@@]2(C)C(CCC3C2CC[C@]2(C)OC(=O)CCC32)C1 (some centres not stated),0,1,5.0*,-1,-1,-2
O=C(COC(=O)c1cnccn1)NCCc1ccccc1,0,-1,1,-1,-1,1
O=C(Nc1ccc(OC(F)(F)F)cc1)c1cnc2n(c1=O)CCS2,-1,0,2,-2,-2,67*
O=S1(=O)CC(N2CCCCC2)CN1Cc1cn(Cc2ccc(F)cc2)nn1 (configuration not stated),-4,2,·,-1,3,·

# Source: PubChem BioAssay
